Sampled rows, rich in hits. Any-hit rate of the full collection: about 3.5%.
BoNT-A LC inh2: BoNT A light chain protease inhibition; multiplex microsphere protease substrate cleavage, flow cytometry; inhibition, % at 10 µM; 0.17% of 360,000 active; also: plate controls were buffer without enzyme for full effect and enzyme alone for no effect
Autofluor counter: flagged as autofluorescent in microsphere protease counterscreen; compound autofluorescence counterscreen, microsphere flow cytometry; hits give high values; fluorescence intensity (no concentration beside the values); 3.1% of 360,000 active; AID 624483; in the data active = fluorescence intensity above about 16000; inconclusive = no clear call, values can overlap the other calls
Anthrax LF prot: anthrax lethal factor protease inhibition; 0.12% of 360,000 active; inhibition, % at 10 µM; multiplex microsphere protease cleavage assay, LF; also: plate controls were buffer without enzyme for full effect and enzyme alone for no effect
Target sequence (P15917 whole entry, looked up): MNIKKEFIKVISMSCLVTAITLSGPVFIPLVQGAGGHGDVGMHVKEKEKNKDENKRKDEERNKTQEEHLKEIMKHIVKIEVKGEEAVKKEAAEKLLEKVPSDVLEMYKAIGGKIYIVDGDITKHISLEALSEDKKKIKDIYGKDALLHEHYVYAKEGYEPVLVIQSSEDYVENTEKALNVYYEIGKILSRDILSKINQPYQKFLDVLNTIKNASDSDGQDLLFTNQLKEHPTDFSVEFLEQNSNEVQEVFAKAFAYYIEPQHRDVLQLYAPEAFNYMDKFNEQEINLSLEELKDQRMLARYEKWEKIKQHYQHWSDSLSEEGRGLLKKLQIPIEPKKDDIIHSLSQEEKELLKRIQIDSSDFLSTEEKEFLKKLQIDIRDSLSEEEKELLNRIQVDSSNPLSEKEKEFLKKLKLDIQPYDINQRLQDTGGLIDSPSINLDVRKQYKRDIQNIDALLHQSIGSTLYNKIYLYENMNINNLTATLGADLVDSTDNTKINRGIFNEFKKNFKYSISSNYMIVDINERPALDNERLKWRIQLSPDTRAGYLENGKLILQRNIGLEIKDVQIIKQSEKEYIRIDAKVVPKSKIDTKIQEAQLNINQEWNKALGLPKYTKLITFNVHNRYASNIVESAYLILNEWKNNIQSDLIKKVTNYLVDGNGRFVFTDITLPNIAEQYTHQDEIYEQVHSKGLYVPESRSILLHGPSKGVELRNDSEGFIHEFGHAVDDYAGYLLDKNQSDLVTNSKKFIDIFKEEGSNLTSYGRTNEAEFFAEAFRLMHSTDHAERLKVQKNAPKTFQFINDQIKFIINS
BoNT F protease: inhibitors of Botulinum neurotoxin F light chain protease | Multiplex microsphere protease cleavage assay, flow cytometry | inhibition, % at 10 µM | 0.22% of 360,000 active; in the data active = inhibition above about 35%, passing the limit was not always enough; inconclusive = no clear call, values can overlap the other calls; also: plate controls were buffer without enzyme for full effect and enzyme alone for no effect
Starred values were filed as active, the others as inactive; u = inconclusive. Rule as the data show it, unless noted: active = inhibition above about 30%; inconclusive = no clear call, values can overlap the other calls; inactive = below that.

SMILES	BoNT-A LC inh2	Autofluor counter	Anthrax LF prot	BoNT F protease
OC(c1ccc(F)cc1)c1nc(-c2ccc(Cl)cc2)cs1 (stereo unspecified)	0	3484	-7	4
CN1CCc2nc3sc(C#N)c(N)c3c(-c3cccs3)c2C1	15	19864*	-1	-12
O=C(Nc1ccc2c(c1)CCC2)C1COc2ccccc2O1 (stereo unspecified)	0	23530*	-6	0
CC(C)Oc1ccc(NC(N)=O)cc1	0	8881	8	-2
C=CCNC(=S)N/N=C(\C)c1ccccn1	-2	16885*	-2	-9
Cn1cnc2nc3n(c2c1=O)CCC3	0	16811*	-2	2
Nn1c(SCC(=O)Nc2ccccc2F)nc2ccccc2c1=O	u	16496*	0	-2
COC(=O)[C@@H](NC(=O)Nc1cccc(OC)c1)C(C)C	5	21593*	-8	5
Cn1c(=O)c(-c2ccccc2N)nc2ccccc21	6	20647*	0	11
O=C(Nc1c(C(=O)N2CCOCC2)cnn1-c1ccccc1)c1ccco1	u	23770*	-4	-2
CCCCNC(=S)N(CCCO)Cc1cc2cc3c(cc2[nH]c1=O)OCO3	0	2911	1	-1
COc1ccc(OC)c(N2C(=O)C(Cl)=C(N3CCOCC3)C2=O)c1	0	11439	-2	1
CN1C(=O)[C@H]2[C@@H](c3ccc(C(F)(F)F)cc3)N[C@]3(CCCN(Cc4ccc(Cl)cc4)C3=O)[C@H]2C1=O	0	3711	-1	1
O=C1COc2ccc(C(=O)CSc3nnc(Cc4cccs4)n3-c3ccc(Cl)cc3)cc2N1	7	17966*	2	11
N=c1ncn(CC(O)CN2CCOCC2)c2nc(N3CCOCC3)[nH]c12 (stereo unspecified)	0	22533*	-6	1
CN(CCN1CCOCC1)C(=O)C1CCC(=O)N(Cc2ccc(Cl)cc2)C1 (stereo unspecified)	0	2972	-2	-1
Cc1ccc(N2C(=O)CC(n3nc(C)cc3C)C2=O)cc1 (stereo unspecified)	u	16252*	0	-4
CCOC(=O)N1CCN(CC(=O)Nc2c(C(=O)OC)[nH]c3ccc(Cl)cc23)CC1	0	3215	0	0
O=C(O)CCN1C(=O)/C(=C\c2ccc(-c3nc4ccccc4s3)o2)SC1=S	47*	2421	40*	11
CCCOc1ccccc1C(=O)N1CCNC(=O)C1CC(=O)OC(C)C (stereo unspecified)	0	3498	-5	-23
O=C1c2ccccc2C(=O)N1CCc1nc(-c2ccncc2)no1	2	19470*	-8	2
O=C(CCC(=O)Nc1ccc(F)cc1)N/N=C/c1cccs1	0	6561	-1	-9
CC1CCN(Cc2c(O)ccc3c(=O)c(-c4nc5ccccc5s4)c(N)oc23)CC1	0	2127	0	-4
CCSc1nnc(-c2ccncc2)n1Cc1ccccc1	u	16561*	-1	-1
Cc1ccc(NC(=O)Cn2c(C)cc(C)c(C#N)c2=O)c(Cl)c1	-4	23456*	-4	-5
SMILES	BoNT-A LC inh2	Autofluor counter	Anthrax LF prot	BoNT F protease
CN1C(=O)C(=Cc2ccc(N3CCCCCC3)o2)C(=O)N(C)C1=S	27	14036	30*	197*
CCOc1nc(-c2ccccc2Cl)ccc1C#N	-2	20479*	-3	-4
CN(C)S(=O)(=O)c1ccc(C(=O)NCc2ccc3[nH]c4c(c3c2)CCCC4)cc1	0	5417	0	-9
O=C(NCc1ccc2c(c1)OCO2)C1CCN(c2ncccn2)CC1	u	21984*	0	0
CC1=C(C(=O)N(C)C)CC(CC(=O)NCCc2ccccn2)C(=O)N1CCCN1CCCC1=O (stereo unspecified)	0	3694	1	1
Cc1cccc(S(=O)(=O)c2c(N)n(/N=C/c3ccco3)c3nc4ccccc4nc23)c1	3	22583*	-1	5
O=C(CC[C@H]1O[C@@H](n2cnc3c(NC(=O)c4ccccc4)ncnc32)[C@H](O)[C@@H]1O)N[C@@H](CO)c1ccccc1	-1	5483	8	-8
COc1cccc(CNC(=O)c2ccc(S(=O)(=O)N3CCCCC3)cc2)c1	0	3688	-4	-1
Cn1c(=O)c2c(ncn2CC(=O)OCc2ccccc2)n(C)c1=O	-2	u	0	12
O=C(O)CSc1nnc(-c2ccncc2)n1CCc1ccccc1	-5	22072*	0	-6
Cc1cc(F)ccc1C(O)c1ncc(-c2ccccc2Cl)[nH]1 (stereo unspecified)	0	3920	-3	-6
Cn1c(=O)c2c(nc(CN3CCN(Cc4ccccc4)CC3)n2Cc2ccc(F)cc2)n(C)c1=O	0	6409	-1	5
Cc1ccc(NC(=O)c2cc(=O)c3ccccc3o2)cc1	3	21364*	-9	4
C/C(CC(=O)Nc1cccc2c1CCCC2)=N\NC(=O)c1cccc2ccccc12	0	2538	-1	-5
CC(=O)Nc1ccccc1OC(=O)N(C)C	2	15505	1	4
COc1ccc(Cl)cc1NC(=O)CCc1ccccc1	-1	3100	-2	-11
NC1CCCCC1N=Cc1c(O)n(CCc2ccc(F)cc2)c(=O)[nH]c1=O (stereo unspecified)	3	u	-6	45*
O=S(=O)(c1ccc(Cl)s1)N1CCC(Cc2ccccc2)CC1	-3	23306*	0	-5
CCOc1ccccc1C(=O)NC1CCN(Cc2nnnn2C2CCCC2)CC1	u	22337*	-2	0
CCSc1ncnc2sc3c(c12)CCC3	1	20242*	-1	1
O=C(CN1CCN(c2cnn(-c3ccccc3)c(=O)c2Cl)CC1)NC1CCS(=O)(=O)C1 (stereo unspecified)	-1	5825	-1	u
Cc1ccc2c(c1)sc1nc(=O)n(-c3ccc(Cl)cc3)c(=O)n12	0	19455*	0	3
COC(=O)C1=C(CSCc2ccccc2)NC(=O)NC1c1cc(C)ccc1C (stereo unspecified)	0	10910	0	-4
O=C(Cc1ccccc1F)Nc1cccc(S(=O)(=O)N2CCCCC2)c1	0	3424	-4	-5
C[C@@H]1CN([C@H](C)CO)C(=O)c2cc(C3=CCCCC3)cnc2O[C@@H]1CN(C)Cc1ccccc1C(=O)O	0	3326	3	3
SMILES	BoNT-A LC inh2	Autofluor counter	Anthrax LF prot	BoNT F protease
O=C(CSc1nnc(Cc2ccccc2)n1Cc1ccco1)NC1CCCC1	0	11034	-1	1
CCOC(=O)c1c(C)n(O)c2ccc(Cl)cc2c1=O	2	16178*	-1	0
Nc1cc2c(cc1Br)-c1c(C(=O)O)cccc1C2O (stereo unspecified)	0	3771	-2	-6
Cc1cn([C@H]2C[C@H](O)[C@@H](CNCc3ccccc3OCCCN3CCOCC3)O2)c(=O)[nH]c1=O	0	3776	-4	-6
CCOc1ccc(S(=O)(=O)N(CC)CC)cc1N	1	3196	4	-4
CCCOc1ccc(C(=O)N2CCN(c3ccc(NC(=O)CC)cc3Cl)CC2)cc1	u	20982*	1	-4
COc1ccc(N2C(=O)CCC(C(C)=O)=C2C)cc1	u	22405*	-2	1

Assay outcomes: PubChem, NMMLSC
